Assay outcomes as filed in PubChem BioAssay.
HP1b chromo inh: inhibitors of HP1-beta chromodomain binding to methylated histone tails; AlphaScreen HP1-beta / biotin-H3K9me3 peptide binding; Potency, µM (titrated, usually from 114 µM), for inactives: top-dose activity change, negative = inhibition, most hits filed as inhibitors; 390,000 compounds, 0.56% hits; note: potency is the fitted concentration of half-maximal effect; nearly all actives have a fitted effect of over 70% in size
Target sequence (P83916 whole entry, looked up): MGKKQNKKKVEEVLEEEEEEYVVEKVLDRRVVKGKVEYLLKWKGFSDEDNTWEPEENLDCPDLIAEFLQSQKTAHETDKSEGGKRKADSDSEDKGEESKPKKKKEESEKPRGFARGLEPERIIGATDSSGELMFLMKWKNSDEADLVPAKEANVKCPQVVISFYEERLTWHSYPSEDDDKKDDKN
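Compound inhibition of the preformed complex between 50 nM HP1-beta and 50 nM biotinylated H3K9me3 peptide was read by AlphaScreen. Buffer was PBS pH 7.4 with 0.01% Tween-20. Incubations ran 30 min at room temperature, with 10 ug/mL donor/acceptor beads.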
Six1-Eya2 blk: inhibitors of human Six1/Eya2 interaction. AlphaScreen GST-Six1/His-Eya2 binding, biochemical; hits give low values. 360,000 compounds, 0.56% hits. activity change, % (concentration not given with the values). Q15475+O00167; in the data active = activity change below about -65%; inconclusive = mostly about -30% to -63%; note: % is set by controls: 0 for no effect and ±100 for the full control effect
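AlphaScreen luminescence read after one hour at 37 °C in darkness. Pin-transferred compounds met GST-Six1 and His-Eya2 protein (5X stock 250 nM/500 nM) plus glutathione donor and Ni-chelate acceptor beads (5X, 50 ug/mL).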
JMJD2A Tudor: JMJD2A Tudor domain (human) inhibition; 390,000 compounds, 4.4% hits; AID 504339; Potency, µM (highest dose often 114 µM), for inactives: at the highest dose activity change, negative = inhibition, most hits filed as inhibitors; AlphaScreen JMJD2A-Tudor / H3K4me3 peptide binding; O75164; note: potency is the fitted concentration of half-maximal effect; % is set by controls: 0 for no effect and ±100 for the full control effect; nearly all actives have a fitted effect of over 50% in size
BAZ2B inh: inhibitors of human BAZ2B bromodomain | Potency, µM (series often up to 114 µM), for inactives: at the top dose activity change, negative = inhibition, usual class: inhibitors | AID 504333 | AlphaScreen BAZ2B-H3K14Ac peptide displacement | 360,000 compounds, 4.4% hits; note: potency is the fitted concentration of half-maximal effect; % is set by controls: 0 for no effect and ±100 for the full control effect; nearly all actives have a fitted effect of over 60% in size
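In this displacement format the biotinylated H3(5-23) peptide acetylated at Lys14 serves as ligand at 50 nM, with BAZ2B at 50 nM in PBS pH 7.4 containing 0.01% Tween-20. Donor and acceptor beads are 10 ug/mL final.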
CtBP-E1A blk: inhibitors of CtBP/E1A interaction | AlphaScreen GST-E1A/His-CtBP binding, 1536-well; hits give low values | activity change, % (no concentration beside the values) | 340,000 compounds, 0.49% hits | AID 651724; in the data active = activity change below about -65%; inconclusive = mostly about -30% to -63%; note: % is set by controls: 0 for no effect and ±100 for the full control effect
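Steps: dispense buffer (Tris pH 8.0, NaCl 300 mM, TCEP 1 mM, BSA, Tween 20); add 5X protein mix (GST-E1A, His-CtBP, 125 nM each); pin 23 nL compound; 2 h at 37 °C, dark; add 5X beads (50 ug/mL); 1 h; read.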
G9a block: inhibitors of human histone lysine methyltransferase G9a | Q96KQ7 | G9a H3K9 monomethylation, AlphaScreen, 2 h | Potency, µM (highest dose often 102 µM), for inactives: at the highest dose activity, negative = inhibition, usual class: inhibitors | 350,000 compounds, 8.8% hits | AID 504332; note: potency is the fitted concentration of half-maximal effect; % is set by controls: 0 for no effect and ±100 for the full control effect; nearly all actives have a fitted effect of over 75% in size
Target sequence (Q96KQ7 913-1193 limits assumed): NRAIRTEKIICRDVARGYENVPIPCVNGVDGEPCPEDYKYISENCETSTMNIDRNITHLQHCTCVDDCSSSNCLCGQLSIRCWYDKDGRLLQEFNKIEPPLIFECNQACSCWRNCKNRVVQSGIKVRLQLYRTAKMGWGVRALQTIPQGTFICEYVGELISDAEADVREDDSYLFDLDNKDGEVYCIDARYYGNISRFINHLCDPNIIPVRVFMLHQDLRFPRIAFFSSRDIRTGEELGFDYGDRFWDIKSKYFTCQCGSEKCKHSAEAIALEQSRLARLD
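Quantitative HTS format: methyltransferase activity on a biotin-tagged H3K9 peptide is measured by AlphaScreen, using a rabbit anti-monomethyl-H3K9 antibody with streptavidin donor and anti-IgG acceptor beads. Final levels are 20 nM enzyme, 500 nM peptide, 20 uM SAM; 2 h RT.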
* marks the source's active call; other numbers are inactive results; [ ] = remark or other dose. Most compounds without a hit are left out; they make up all but 10% or so of the library. Unless noted, calls come from the whole dose curve; as a rule, active = well fitted inhibition curve with a large enough effect; inconclusive = small, poorly fitted or top-dose-only effect; inactive = no such curve, though single readings can be large or run the other way.

For COc1ccc2ccccc2c1C1CC(=O)N2CN(C3CCCCC3)CSC2=C1C#N (centres undefined) the results were HP1b chromo inh inconclusive, Six1-Eya2 blk -7, JMJD2A Tudor inconclusive, BAZ2B inh inconclusive, CtBP-E1A blk -15 and G9a block 1.6µM*.
Screening CN1CCCN(Cc2ccccc2C(F)(F)F)CC1 returned HP1b chromo inh inconclusive, Six1-Eya2 blk -7, JMJD2A Tudor 0.71µM*, BAZ2B inh 50µM*, CtBP-E1A blk 0 and G9a block inconclusive.
c1ccc(-c2sc3ccccc3c2-c2ccc(OCCN3CCOCC3)cc2)cc1 was read as HP1b chromo inh -5%, Six1-Eya2 blk -10 and JMJD2A Tudor inconclusive.
CC(C)Oc1ccc(CNC(=O)c2ccc(CN3CC(=O)N4CCCCC4C3=O)cc2)cc1 (centres undefined) was read as HP1b chromo inh 50%, JMJD2A Tudor -21%, BAZ2B inh 0% and G9a block 2%[59 µM].
`COc1cc(Cl)c(S(=O)(=O)N2CCN(c3c(C)cccc3C)CC2)cc1Cl` gave HP1b chromo inh 55%, JMJD2A Tudor 1%, BAZ2B inh 1% and G9a block 21%[59 µM].
`COC(=O)C1=C(NC(=O)c2ccccc2C)CCS1` gave HP1b chromo inh 2%, Six1-Eya2 blk -16, JMJD2A Tudor 79µM*, BAZ2B inh -4%, CtBP-E1A blk -8 and G9a block -34%.
`CC(=O)c1c(Nc2ccc3c(c2)OCCO3)oc(C)cc1=O` gave HP1b chromo inh 19%, Six1-Eya2 blk 4, JMJD2A Tudor -16%, BAZ2B inh -9%, CtBP-E1A blk -1 and G9a block 79µM*.
Screening CSc1ccc(CCNC(=O)c2ccc(-n3c(C)cc4c3CCC(C)C4)cc2)cc1 (centres undefined) returned HP1b chromo inh 34%, JMJD2A Tudor -29%, BAZ2B inh -31% and G9a block -27%[59 µM].
Screening COn1cnnc1-c1ccccc1 returned HP1b chromo inh 27%, Six1-Eya2 blk 11, JMJD2A Tudor -7%, BAZ2B inh 7%, CtBP-E1A blk 7 and G9a block 13µM*.
O=C(O)[C@@H](c1ccccc1)N1Cc2ccccc2C1=O was read as HP1b chromo inh -11%, Six1-Eya2 blk 4, JMJD2A Tudor 25µM*, BAZ2B inh 20µM*, CtBP-E1A blk -12 and G9a block 40µM*.
For c1nc(NCC2CCCO2)c2ccc(-c3ccc4c(c3)OCO4)cc2n1 (centres undefined) the results were JMJD2A Tudor 79µM*.
`CCOC(=O)c1oc2c(c1C)/C(=N/O)CCC2` gave HP1b chromo inh 25%, Six1-Eya2 blk -83*, JMJD2A Tudor -8%, BAZ2B inh -10%, CtBP-E1A blk -3 and G9a block 12%.
Cn1nc(C(=O)OCC(=O)Nc2ccc3ccccc3c2)c2ccccc2c1=O was read as HP1b chromo inh 24%, Six1-Eya2 blk -4, JMJD2A Tudor -9%, BAZ2B inh -13%, CtBP-E1A blk 0 and G9a block 2%.
Screening CCCCC(=O)NC(c1ccco1)c1c(O)ccc2ccccc12 (centres undefined) returned HP1b chromo inh -7%, Six1-Eya2 blk -10, JMJD2A Tudor -35%, BAZ2B inh -38%, CtBP-E1A blk -1 and G9a block -25%[12.7 µM].
Screening O=C(CCNS(=O)(=O)c1ccc2c(c1)CCN2C(=O)C1CC1)N1CCN(c2cccc(C(F)(F)F)c2)CC1 returned HP1b chromo inh 29%[57 µM], JMJD2A Tudor -16%, BAZ2B inh -1% and G9a block -1%[59 µM].
CCC1=C(c2ccc(C)cc2)S(=O)(=O)N=C1N1CCC(C(=O)NCCc2ccc(Cl)cc2)CC1 was read as HP1b chromo inh 31%, JMJD2A Tudor -12%, BAZ2B inh -2% and G9a block -6%[59 µM].
For Cc1cc(C)nc(N/N=C/c2ccccc2)n1 the results were HP1b chromo inh 38%, Six1-Eya2 blk 2, JMJD2A Tudor -4%, BAZ2B inh -3%, CtBP-E1A blk 6 and G9a block 21%[59 µM].
`COc1cc2c(cc1OC)CN(Cc1cc(=O)n3c(-c4ccccc4)csc3n1)CC2` gave HP1b chromo inh 32%, Six1-Eya2 blk -4, JMJD2A Tudor -20%, BAZ2B inh -4%, CtBP-E1A blk 0 and G9a block 25µM*.
For O=C(COc1nsnc1N1CCOCC1)N/N=C/c1ccccc1O the results were HP1b chromo inh 18%, Six1-Eya2 blk -90*, JMJD2A Tudor -34%, BAZ2B inh inconclusive, CtBP-E1A blk -6 and G9a block -3%[59 µM].
For Cc1ccc2nc(Cl)c(/C=N/Nc3ccc(C(=O)O)cc3)cc2c1 the results were HP1b chromo inh 32%, Six1-Eya2 blk -4, JMJD2A Tudor -25%, BAZ2B inh inconclusive, CtBP-E1A blk 3 and G9a block 50µM*.
For O=C(N/N=C1/CC2C=CCC12)c1ccco1 (centres undefined) the results were HP1b chromo inh 9%, Six1-Eya2 blk 2, JMJD2A Tudor 50µM*, BAZ2B inh -28%, CtBP-E1A blk -2 and G9a block -7%[59 µM].
Screening O=[N+]([O-])c1ccc(C2NS(=O)(=O)N=C3CCCCCN32)cc1 (centres undefined) returned HP1b chromo inh 57%, Six1-Eya2 blk 4, JMJD2A Tudor 1%, BAZ2B inh 3% and G9a block 25µM*.
`COc1ccccc1OCC(=O)Nc1cccc(S(=O)(=O)NC2=NCCCCC2)c1` gave HP1b chromo inh 15%, Six1-Eya2 blk -13, JMJD2A Tudor -14%, BAZ2B inh 3%, CtBP-E1A blk 0 and G9a block -34%.
Screening CC(CNC(=O)CN1C(=O)COc2ccc(S(=O)(=O)N3CCCCCC3)cc21)c1ccccc1 (centres undefined) returned HP1b chromo inh 28%, JMJD2A Tudor -12%, BAZ2B inh inconclusive and G9a block -27%[59 µM].
Cc1ccc(C)c(NC(=S)N/N=C2/CCCCc3ccccc32)c1 was read as HP1b chromo inh inconclusive, Six1-Eya2 blk inconclusive, JMJD2A Tudor -36%, BAZ2B inh inconclusive, CtBP-E1A blk -14 and G9a block -34%[59 µM].
COc1ccc(N2CCN(c3cc(C)c4cccc(C)c4n3)CC2)cc1 was read as HP1b chromo inh inconclusive, Six1-Eya2 blk -24, JMJD2A Tudor 22µM*, BAZ2B inh inconclusive, CtBP-E1A blk -9 and G9a block 13µM*.
`CCOC(=O)c1ccc(NC(=O)c2ccccc2[N+](=O)[O-])cc1` gave HP1b chromo inh inconclusive, Six1-Eya2 blk 2, JMJD2A Tudor -32%[57.1 µM], BAZ2B inh -21%, CtBP-E1A blk 2 and G9a block -40%[59 µM].
